Measured values published in PubChem BioAssay AID2685 (National Center for Advancing Translational Sciences (NCATS), 2010).
Out of some 320,000 compounds screened, about 2,100 (0.66%) were called active. Not shown: some 53% with an inconclusive outcome. The call rests on the fitted dose curve; in most records, active means well fitted inhibition curve with a large enough effect in the signal ratio, with a control signal flat (not every such curve was filed as active); inconclusive means small, poorly fitted or top-dose-only effect, or effect the other way, or a change in a side signal; inactive means flat fitted curve, though single readings scatter; the % refers to the signal ratio. For the sample, actives were picked, then their nearest neighbours and some compounds at random.

Experiment: qHTS Assay for Lipid Storage Modulators in Drosophila S3 Cells;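 on cell number change: cells counted by Cell Tracker Red CMTPX staining in the red channel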; on lipid storage change, negative = inhibition: on the % scale 0 is the no-effect control and ±100 the full control effect
Settings: BODIPY lipid droplet fluorescence, 18-24 h, cells fed with added oleic acid; cell number change: measured here: cell count max response; series mostly up to 46.1 µM
Procedure, shortened: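 Drosophila S3 cells got compounds at several concentrations plus oleic acid (400 uM solution). Laser-scanning cytometry with 488 nm excitation read lipid droplets at 500-530 nm and cells at 575-640 nm. Percent activity was relative to 20 uM Triacsin C.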
Potency means the concentration at half of the fitted maximal effect.

Row | Structure (SMILES) | Potency | cell number change [%] | lipid storage change, negative = inhibition
1 | Cc1cccc(C(=O)NC2CCCCCCC2)c1 | inactive | 5.98 | –
2 | CN(CC(=O)NCCN1CCN(Cc2ccccc2)CC1)S(=O)(=O)c1cccc2nsnc12 | inactive | 3.2 | –
3 | Cc1ccc(-c2ccccc2NC(=O)CS(=O)CC(=O)Nc2ccc(C)c(Cl)c2)o1 (centres undefined) | 23.1 µM (active) | -13 | –
4 | CCOC(=O)C1CCCN(C2CC(=O)N(c3ccc(C(C)C)cc3)C2=O)C1 (centres undefined) | inactive | 15.9 | –
5 | COc1ccc(CC(=O)OCC(=O)Nc2ccc(C(=O)Nc3ccc(OC)cc3)cc2)cc1 | inactive | 6.99 | –
6 | COc1cc(C2CC(c3cccs3)=NN2C(=O)CCl)ccc1OC(F)F (centres undefined) | 11.6 µM (active) | 6.96 | –
7 | CCCC(=O)Nc1cccc(Oc2ccc3c(c2)C(=O)NC3=O)c1 | 1.46 µM (active) | -28.1 | –
8 | O=C(CSc1ccccn1)N1CCOCC1 | inactive | -9.67 | –
9 | N#Cc1ccc(OCc2ccc(C(=O)O)o2)cc1 | inactive | -20.7 | –
10 | Cc1ccc(-n2ncc(C(=O)NC3CC3)c2C2CCN(C(=O)OC(C)(C)C)CC2)cc1 | inactive | -12.2 | –
11 | Cc1ccc(OCc2ccc(-c3ccccc3)cc2)c([N+](=O)[O-])n1 | inactive | – | –
12 | CCOc1ccccc1/C=N/n1nnnc1N | inactive | -5.74 | –
13 | Cn1c(N)c(C(=O)COC(=O)c2ccc(Cl)c(S(=O)(=O)N3CCCC3)c2)c(=O)n(C)c1=O | inactive | 1.25 | –
14 | CCOC(=O)CN1C(=O)C2(OCCCO2)c2ccccc21 | 23.1 µM (active) | – | –
15 | CC(C)(C)OC(=O)Cn1c(=O)cnc2ccccc21 | inactive | 6.02 | –
16 | O=S(=O)(Nc1ccc2nc(N3CCOCC3)sc2c1)c1ccc(Cl)cc1 | inactive | -15.7 | –
17 | CCOC(=O)Cc1csc(NC(=S)NC(=O)c2cc(OC)c(OC)c(OC)c2)n1 | inactive | -1.2 | –
18 | COc1ccc(NC(=O)NCCCCc2ccccc2)cc1 | inactive | -11.6 | –
19 | O=C(NNC(=O)[C@H]1CC=CC[C@H]1C(=O)O)c1ccc(Cl)cc1Cl | inactive | 10.3 | –
20 | CCN(CC(=O)Nc1ccc(OC)cc1)C(=O)CCc1nc2ccccc2c(=O)[nH]1 | inactive | -4.18 | –
21 | O=C(c1ccccc1)N1CCN(C2CCCCC2)CC1 | inactive | 7.93 | –
22 | CSc1nc(=S)n(Cc2ccccc2)c(C)c1C(C)=O | inactive | 2.19 | –
23 | Cc1ccc(C(O)(C(=O)NNc2ccc3ccccc3n2)c2ccc(C)cc2)cc1 | inactive | -2.27 | –
24 | CC1CCCN(C(=O)CNC(=O)c2sc3ccccc3c2Cl)C1 (centres undefined) | – | 11.4 | 0.306% [at 0.0737 µM] (inactive)

Row | Structure (SMILES) | Potency | cell number change [%] | lipid storage change, negative = inhibition
25 | CCOC(=O)c1c(-c2ccc(C)cc2)csc1NC(=O)C1CCCO1 (centres undefined) | 6.51 µM (active) | 11.7 | –
26 | CN(Cc1ccccc1)C(=O)COC(=O)c1ccc2ccccc2n1 | inactive | 15.9 | –
27 | CCCN1CCC(NC(=S)Nc2ccc(S(N)(=O)=O)cc2)CC1 | inactive | -2.79 | –
28 | CCOc1cc(C2C(C#N)=C(N)OC(C)=C2C(C)=O)cc(Br)c1O (centres undefined) | 8.2 µM (active) | – | –
29 | Cc1ccc(S(=O)(=O)NC(C(=O)N2CCOCCOCCOCCOCC2)C(C)C)cc1 (centres undefined) | inactive | -9.21 | –
30 | Cc1csc(NC(=O)c2ccccc2)n1 | inactive | 23.7 | –
31 | O=C(NCCCN1CCOCC1)C1(c2ccccc2)CCOCC1 | 3.66 µM (active) | 2.27 | –
32 | Cc1ccc(NC(=O)CCNS(=O)(=O)c2ccc3[nH]c(=O)oc3c2)c(Cl)c1 | inactive | -2.47 | –
33 | O=C(O)COc1ccc2oc3c(c2c1)CCCC3 | inactive | 21.3 | –
34 | CN(C)CCCNc1oc(-c2cccc(Cl)c2)nc1C#N | 23.1 µM (active) | 5.97 | –
35 | CCN1C(=O)[C@@H]2[C@@H](c3ccc(-c4ccccc4)cc3)N3CCCC[C@@]3(C(=O)OC)[C@@H]2C1=O | inactive | 15.8 | –
36 | Cc1cc2c(cc1S(=O)(=O)NCc1ccccc1)n(C)c(=O)c(=O)n2C | inactive | -17.3 | –
37 | Cc1cc(C)c(O)c(NC(=S)NC(=O)Cc2ccccc2)c1 | inactive | -14.2 | –
38 | CC(C)/C(=N/Nc1ccccc1[N+](=O)[O-])c1ccccc1 | 9.2 µM (active) | -12.6 | –
39 | NC(=O)c1nsc(C(=O)N(CC(=O)NC2CCCCC2)Cc2ccc(F)cc2)c1N | inactive | – | –
40 | Nc1nc(-c2ccccc2)nn1C(=O)c1ccco1 | inactive | -9.73 | –
41 | O=S(=O)(Nn1cnnc1)c1ccc2ccccc2c1 | inactive | -5.21 | –
42 | C/C(=N\NC(=O)Cc1c(Cl)cccc1Cl)c1cccnc1 | inactive | – | –
43 | COc1ccc(NC(=O)c2oc3ccccc3c2C)cn1 | inactive | 13.5 | –
44 | O=C(NC1CCCCC1)C1CCCN(S(=O)(=O)c2ccc(F)cc2)C1 (centres undefined) | inactive | 2.52 | –
45 | COc1ccc(C(=O)Nc2ccc(C(F)(F)F)n(C)c2=O)cc1 | inactive | 6.54 | –
46 | OCC1(CCOc2ccccc2)CCN(Cc2ccccc2OC(F)F)CC1 | inactive | 9.07 | –
47 | CCOC(=O)C1CCN(C(=O)CSc2c3c(nc4ccccc24)CCC3)CC1 | inactive | 8.19 | –
